Rows were chosen to be rich in hits. Some 12% of all compounds tested hit in one or more screens of this group.
G9a block: blocks human histone lysine methyltransferase G9a; Q96KQ7; G9a H3K9 monomethylation, AlphaScreen, 2 h; Potency, µM (highest dose often 102 µM), usual class: inhibitors; actives 8.8% (n = 350,000); AID 504332; also: nearly all actives have a fitted effect of over 75% in size
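AlphaScreen read-out: biotin-H3K9 peptide (500 nM) methylation by 20 nM enzyme with 20 uM SAM, 2 h at room temperature after 15 min compound preincubation; anti-monomethyl H3K9 antibody plus donor/acceptor beads, 10 min dark.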
BAZ2B block: inhibitors of human BAZ2B bromodomain | Q9UIF8 | AlphaScreen BAZ2B-H3K14Ac peptide displacement | Potency, µM (top dose mostly 114 µM), hits mostly inhibitors | actives 4.4% (n = 360,000) | AID 504333; also: nearly all actives have a fitted effect of over 60% in size
Target sequence (Q9UIF8 whole entry, looked up): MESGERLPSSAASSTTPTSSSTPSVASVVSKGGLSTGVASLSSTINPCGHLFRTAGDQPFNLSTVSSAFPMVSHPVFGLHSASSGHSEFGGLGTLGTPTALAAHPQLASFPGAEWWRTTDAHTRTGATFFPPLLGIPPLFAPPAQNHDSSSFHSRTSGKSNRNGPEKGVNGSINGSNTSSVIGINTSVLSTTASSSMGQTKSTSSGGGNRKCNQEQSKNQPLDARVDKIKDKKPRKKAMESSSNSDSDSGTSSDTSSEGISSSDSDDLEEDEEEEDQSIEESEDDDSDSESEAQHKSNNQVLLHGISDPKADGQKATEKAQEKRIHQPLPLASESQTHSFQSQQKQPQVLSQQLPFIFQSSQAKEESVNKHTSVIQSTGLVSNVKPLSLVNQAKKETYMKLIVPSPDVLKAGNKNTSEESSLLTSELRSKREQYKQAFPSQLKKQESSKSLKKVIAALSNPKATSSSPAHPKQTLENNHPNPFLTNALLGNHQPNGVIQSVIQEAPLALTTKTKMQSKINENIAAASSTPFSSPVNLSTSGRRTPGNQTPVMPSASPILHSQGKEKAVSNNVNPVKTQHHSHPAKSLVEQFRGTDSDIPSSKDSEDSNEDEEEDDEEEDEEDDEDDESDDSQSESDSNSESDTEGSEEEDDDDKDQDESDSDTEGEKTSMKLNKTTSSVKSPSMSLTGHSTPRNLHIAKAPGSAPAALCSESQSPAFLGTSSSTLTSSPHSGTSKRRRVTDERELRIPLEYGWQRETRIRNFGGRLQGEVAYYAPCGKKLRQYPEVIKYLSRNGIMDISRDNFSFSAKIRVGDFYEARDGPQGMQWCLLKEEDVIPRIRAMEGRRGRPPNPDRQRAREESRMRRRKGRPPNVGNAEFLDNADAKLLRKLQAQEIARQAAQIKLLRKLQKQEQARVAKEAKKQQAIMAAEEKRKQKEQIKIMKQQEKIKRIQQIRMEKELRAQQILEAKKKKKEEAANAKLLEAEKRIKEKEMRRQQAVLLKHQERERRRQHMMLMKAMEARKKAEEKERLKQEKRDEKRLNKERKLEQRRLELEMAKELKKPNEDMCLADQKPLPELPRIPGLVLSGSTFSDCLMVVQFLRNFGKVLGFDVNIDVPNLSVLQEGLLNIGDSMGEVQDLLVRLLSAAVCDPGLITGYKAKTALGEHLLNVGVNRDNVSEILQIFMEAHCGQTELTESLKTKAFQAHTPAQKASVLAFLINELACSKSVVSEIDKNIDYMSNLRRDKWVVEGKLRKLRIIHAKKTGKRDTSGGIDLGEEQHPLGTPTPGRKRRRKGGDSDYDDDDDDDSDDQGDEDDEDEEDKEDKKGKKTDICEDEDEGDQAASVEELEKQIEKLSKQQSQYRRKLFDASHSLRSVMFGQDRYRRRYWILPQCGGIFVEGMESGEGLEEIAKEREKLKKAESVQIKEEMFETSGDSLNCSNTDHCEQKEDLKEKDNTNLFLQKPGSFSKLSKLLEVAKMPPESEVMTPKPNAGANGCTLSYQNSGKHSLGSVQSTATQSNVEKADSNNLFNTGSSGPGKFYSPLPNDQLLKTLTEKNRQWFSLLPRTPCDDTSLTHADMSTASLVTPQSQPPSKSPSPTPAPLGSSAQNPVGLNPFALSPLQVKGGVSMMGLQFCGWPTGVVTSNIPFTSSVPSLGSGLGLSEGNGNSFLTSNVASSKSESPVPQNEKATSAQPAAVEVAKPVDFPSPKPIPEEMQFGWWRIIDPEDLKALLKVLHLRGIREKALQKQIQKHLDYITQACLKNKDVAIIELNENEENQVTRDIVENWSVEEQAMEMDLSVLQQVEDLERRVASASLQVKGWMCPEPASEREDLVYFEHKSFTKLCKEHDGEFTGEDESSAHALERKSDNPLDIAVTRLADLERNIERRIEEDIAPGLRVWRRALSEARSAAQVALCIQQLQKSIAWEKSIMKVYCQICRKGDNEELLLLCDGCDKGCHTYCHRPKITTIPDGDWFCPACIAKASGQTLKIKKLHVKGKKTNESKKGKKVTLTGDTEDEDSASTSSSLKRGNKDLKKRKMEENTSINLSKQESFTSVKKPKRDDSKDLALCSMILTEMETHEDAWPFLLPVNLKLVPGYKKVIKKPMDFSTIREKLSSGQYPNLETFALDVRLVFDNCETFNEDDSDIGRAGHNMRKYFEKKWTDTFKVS
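Protein-peptide AlphaScreen: BAZ2B 50 nM, b-H3K14Ac 50 nM, 1x PBS pH 7.4 + 0.01% Tween-20. Preincubation 30 min RT; cpd 30 min RT (top 110 uM); beads 20 min RT, light-protected.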
L3MBTL1 block: blocks human L3MBTL1. Q9Y468. AlphaScreen L3MBTL1–H3K9me1 peptide binding. actives 0.66% (n = 230,000). AID 485360. Potency, µM (titrated, usually from 57.1 µM), actives largely listed as inhibitors; also: nearly all actives have a fitted effect of over 60% in size
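L3MBTL1 50 nM + b-AHA-H3(1-15)K9me1 75 nM, 30 min RT; compound added, 30 min RT; streptavidin donor/Ni-chelate acceptor beads 10 ug/mL each final, 30 min RT dark; AlphaScreen read.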
Sfp inh: Sfp phosphopantetheinyl transferase inhibition; Biochemical Sfp PPTase activity, qHTS; Potency, µM, hits mostly inhibitors; actives 3.5% (n = 310,000);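 also: the enzyme is Sfp with the accession as filed and its product quenches rhodamine fluorescence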
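Reaction rates are the 30-min fluorescence difference (ex 525, em 598 nm) in wells containing 15 nM Sfp, 5 uM rhodamine-CoA and 12.5 uM BHQ-2-YbbR at pH 7.6 with 10 mM MgCl2.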
HP1b chromo inh: HP1-beta chromodomain-methylated histone interaction inhibition | AlphaScreen HP1-beta / biotin-H3K9me3 peptide binding | Potency, µM (doses to about 114 µM), most hits filed as inhibitors | actives 0.56% (n = 390,000) | AID 540317; also: nearly all actives have a fitted effect of over 70% in size
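HP1-beta protein (50 nM final) preincubated 30 min at room temperature with biotinylated H3(1-18)K9me3 peptide (50 nM) in PBS pH 7.4, 0.01% Tween-20, then compound added for 30 min. AlphaScreen streptavidin donor/nickel chelate acceptor beads (10 ug/mL final), 30 min dark, luminescence read.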
JMJD2A Tudor: inhibitors of human JMJD2A Tudor domain; actives 4.4% (n = 390,000); O75164; Potency, µM (series often up to 114 µM), usual class: inhibitors; AID 504339; AlphaScreen JMJD2A-Tudor / H3K4me3 peptide binding; also: nearly all actives have a fitted effect of over 50% in size
A number is an active result; n = inactive; u = inconclusive; x = not tested or not shown; ! = a repeat was not active; [ ] = dose if it differs, or a comment. Calls follow the shape of the dose curve; as a rule, active = well fitted curve in the direction sought with a large enough effect; inconclusive = small, poorly fitted or top-dose-only effect, or another doubt; inactive = no such curve, though single readings can be large; an effect the other way counts as inactive or inconclusive.

SMILES	G9a block	BAZ2B block	L3MBTL1 block	Sfp inh	HP1b chromo inh	JMJD2A Tudor
COc1cc(C(=O)Nc2ccc(NC(=O)C(C)C)nc2)cc(OC)c1OC	u	79µM	x	n	n	n
CSc1ncc(Cl)c(C(=O)Nc2nnc(SC/C=C/c3ccccc3)s2)n1	u	n	x	n	n	n
Cc1cc(=O)[nH]c(N/N=C/c2ccc(F)cc2)n1	u	n	x	n	n	n
CCN(CC)c1ccc(NC(=S)NC(=O)C2CCC2)cc1	40µM	22µM	x	n	u	45µM
CCn1cc(C(=O)N2CCN(c3ccc(OC)cc3)CC2)c(=O)c2cc(S(=O)(=O)N3CCCCC3)ccc21	50µM	u	u	n	n	n
CC(C)Cc1cc(C(C)(C)C)ccc1OC(=S)N(C)C	n	n	u	n	n	n
Cc1ccc(Cn2c(C)c3cnn(CC(=O)O)c(=O)c3c2C)cc1	n	n	x	x	n	n
CCCCNC(=O)CNC(=S)N(Cc1ccc(C)cc1)Cc1ccco1	28.2µM	n	x	56.2µM	n	n
CCOC(=O)c1c(NC(=O)CSc2ccccc2C(=O)O)sc(C)c1C	n	50.1µM	n	n	n	n
CC(=O)Nc1ccc(C2=NN(C)C(=NCc3ccccc3)SC2)cc1	u	x	n	n	n	45µM
OC1CCN(Cc2cccc(Oc3ccccc3)c2)CC1	n	n	n	n	n	n
Cc1cc(C(F)F)n2nc(C(=O)Nc3sc4c(c3C(N)=O)CCC4)nc2n1	40µM	n	n	n	n	n
S=C1NC2=C(CCCC2=C2SCCCS2)C(c2ccccc2)N1 (stereo unspecified)	0.79µM	u	x	n	n	n[11.4 µM]
Cc1ccc(NC(=O)C2CCN(c3nc4ccccc4[nH]3)CC2)cc1Cl	n	n	x	x	n	n
Cc1cc(N/N=C/c2ccc(Cl)cc2Cl)nc(NCc2ccccc2)n1	u	u	n	u	n	n
O=CN1CCN(C=O)C(O)C1O (stereo unspecified)	x	x	x	x	n	n
Cc1[nH][nH]c(=O)c1C(c1ccc(-c2ccc(F)cc2)o1)c1c(C)[nH][nH]c1=O	25.1µM	u	u	u	n	u
CC(C)(C)c1ccc(C(=O)NCCC(=O)Nc2cc(Cl)ccc2N2CCOCC2)cc1	n[12.7 µM]	n	n	x	n	n
O=S(=O)(c1ccc(F)cc1)N1CCN(c2nc(-c3cccs3)nc3ccccc23)CC1	x	x	x	x	n	n
COCCn1c(=O)c(-c2cn(C)c3ccccc23)nc2cnc(OCc3ccccc3)nc21	n[0.501 µM]	x	x	n	x	x
O=C(CSc1nnc(-c2ccco2)o1)c1ccccc1	n	n	u	56µM	n	n
CC1=NCC(C)c2c1[nH]c1ccccc21 (stereo unspecified)	13µM	u	n	n	u	u
Cc1cc(C)nc(/N=C2\NC(=O)CC(C(=O)O)N2c2ccc(F)c(Cl)c2)n1 (stereo unspecified)	n	n	n	n	x	x
COc1ccccc1/C=C/C=N/N1CCN(c2ccccn2)CC1	n[0.501 µM]	50.1µM	n	n	u	u
COc1ccc(C(=O)NC(=S)N2CC(C)OC(C)C2)cc1OC (stereo unspecified)	x	u	n	u	n	n
SMILES	G9a block	BAZ2B block	L3MBTL1 block	Sfp inh	HP1b chromo inh	JMJD2A Tudor
COc1ccc(C(=O)Nc2ccc(NC(=O)c3cccs3)cn2)cc1	22µM	u	x	n	n	u
O=C(c1ccccc1Cl)n1nc(-c2cccnc2)nc1NCc1ccc(F)cc1	n	n	x	x	n	n
CCCOc1ccc(CNC(=O)c2ccc(C)c(-n3c(C)nc4cccnc43)c2)cc1	n	n	x	x	n	n
Cc1nc(NCc2ccccc2)c2nc(-c3ccccc3)n(C(C)CN(C)C)c2n1 (stereo unspecified)	x	x	x	n	x	x
COc1cc(Cl)c(C)cc1NC(C)C(=O)Nc1cc(C(F)(F)F)ccc1N1CCOCC1 (stereo unspecified)	n	u	n	n	n	n
Cc1ccn2cc(CNS(=O)(=O)c3ccc4ccccc4c3)nc2c1	71µM	n	x	n	n	n
O=S(=O)(c1cc(Br)c(Br)s1)N1CCN(c2ccccc2)CC1	n	n	x	x	n	n
CCOC(=O)[C@H]1[C@H]2COc3ccc(OC)cc3[C@@H]2N2C(=O)c3cc(OC)c(OC)cc3NC(=O)[C@@]12C	n[2.33 µM]	n	n	x	n	n
O=C(Nc1cnc(N2CCC(N3CCCCC3)CC2)c(C(=O)O)c1)c1ccc(Br)cc1	u	u	x	x	n	79µM
C/C(=N\Nc1ccccc1[N+](=O)[O-])c1ccc(N2CCOCC2)cc1	n	1µM	n	n	10µM	u
O=c1c(-c2ccco2)[n+]([O-])c2ccccc2n1OCc1c(F)cccc1F	x	n	n	50µM	n	n
Cc1cccc(OCC(=O)O/N=C(\N)Cc2ccc([N+](=O)[O-])cc2)c1	35µM	n	n	n	n	n
CN(C(=O)COC(=O)C1COc2ccccc2O1)c1c(N)n(Cc2ccccc2)c(=O)[nH]c1=O (stereo unspecified)	45µM	n	n	x	n	n
CCCCNc1c(-c2ccc(OC)c(SC3CCCCC3)c2)nc2cc(C)ccn12	n[2.33 µM]	u	n	x	n	56µM
COCC(=O)N1CCC(Oc2ccc(C(=O)N(C)CCCC3CCCC3)cc2)CC1	n	n	x	n	n	n
O=C(O)c1cc(O)c2c(c1)C(=O)c1cccc(O)c1C2=O	40µM	50µM	u	56µM!	u	56µM
COc1ccc(N2CCN(CCCNC(=O)CC3Oc4ccc(C)cc4NC3=O)CC2)cc1 (stereo unspecified)	35.5µM	u	n	n	n	u
CCOC(=O)c1c(C)oc2nc(C)nc(NCc3ccccc3Cl)c12	n	n	x	x	n	n
CC(C)(C)c1ccc(-c2nc(C#N)c(NCc3ccncc3)o2)cc1	20µM	79µM	n	u	n	79µM
Cc1oc(-c2ccc(Cl)cc2)cc1-c1nn2c(-c3ccoc3C)nnc2s1	u	n	u	10µM	n	u
CCOc1ccc(CCNC(=O)c2cnc3c(-c4ccc(F)cc4)c(C)nn3c2C)cc1OCC	n	n	x	x	n	u
Cc1cc2c(SCC(=O)NCC3CCCO3)ncnc2s1 (stereo unspecified)	n	n	x	n	n	n

Source: PubChem
